Targets with a hit are over-represented here; the source holds about 7,900 in all. About 0.6% of all pairs of compound and target were hits. Unmarked numbers belong to inactive results.

UniProt P29966, sequence (P29966 whole entry, looked up): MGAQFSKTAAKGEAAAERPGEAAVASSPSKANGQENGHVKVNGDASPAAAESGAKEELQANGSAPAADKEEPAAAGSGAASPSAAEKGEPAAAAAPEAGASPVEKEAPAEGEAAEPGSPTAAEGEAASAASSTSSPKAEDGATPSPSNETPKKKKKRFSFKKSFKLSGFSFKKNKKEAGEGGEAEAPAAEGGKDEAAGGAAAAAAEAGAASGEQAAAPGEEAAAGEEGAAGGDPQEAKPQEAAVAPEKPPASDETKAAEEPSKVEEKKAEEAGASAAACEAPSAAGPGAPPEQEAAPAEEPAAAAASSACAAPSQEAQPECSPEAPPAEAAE
UniProt P14174, sequence (P14174 whole entry, looked up): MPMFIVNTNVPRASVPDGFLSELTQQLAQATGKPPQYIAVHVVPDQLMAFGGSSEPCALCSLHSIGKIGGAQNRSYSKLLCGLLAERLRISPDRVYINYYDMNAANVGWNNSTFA
UniProt Q8IVT5, sequence (Q8IVT5 whole entry, looked up): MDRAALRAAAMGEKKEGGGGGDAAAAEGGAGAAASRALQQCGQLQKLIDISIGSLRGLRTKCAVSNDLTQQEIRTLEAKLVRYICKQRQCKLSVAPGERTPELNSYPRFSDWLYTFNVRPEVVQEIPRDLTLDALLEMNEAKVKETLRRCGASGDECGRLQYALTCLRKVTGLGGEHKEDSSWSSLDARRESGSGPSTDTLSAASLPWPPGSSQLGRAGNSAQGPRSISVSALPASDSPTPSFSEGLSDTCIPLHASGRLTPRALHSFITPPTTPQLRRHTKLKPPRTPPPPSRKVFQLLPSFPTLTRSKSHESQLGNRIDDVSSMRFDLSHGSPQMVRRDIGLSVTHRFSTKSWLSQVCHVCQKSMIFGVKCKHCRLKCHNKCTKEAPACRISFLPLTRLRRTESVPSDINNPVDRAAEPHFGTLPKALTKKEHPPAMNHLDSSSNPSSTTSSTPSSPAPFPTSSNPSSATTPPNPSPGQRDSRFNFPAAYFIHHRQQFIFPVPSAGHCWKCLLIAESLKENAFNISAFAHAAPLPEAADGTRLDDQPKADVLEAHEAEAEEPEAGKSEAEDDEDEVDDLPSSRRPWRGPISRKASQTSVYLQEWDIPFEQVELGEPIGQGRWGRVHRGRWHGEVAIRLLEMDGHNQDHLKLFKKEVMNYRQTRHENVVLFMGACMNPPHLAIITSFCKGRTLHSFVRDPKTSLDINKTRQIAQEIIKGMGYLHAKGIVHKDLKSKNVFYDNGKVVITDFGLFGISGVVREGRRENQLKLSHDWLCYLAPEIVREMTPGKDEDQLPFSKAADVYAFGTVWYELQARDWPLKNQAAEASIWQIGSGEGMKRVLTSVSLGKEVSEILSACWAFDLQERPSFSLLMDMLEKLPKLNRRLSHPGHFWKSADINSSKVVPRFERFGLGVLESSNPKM
UniProt Q12906, sequence (Q12906 whole entry, looked up): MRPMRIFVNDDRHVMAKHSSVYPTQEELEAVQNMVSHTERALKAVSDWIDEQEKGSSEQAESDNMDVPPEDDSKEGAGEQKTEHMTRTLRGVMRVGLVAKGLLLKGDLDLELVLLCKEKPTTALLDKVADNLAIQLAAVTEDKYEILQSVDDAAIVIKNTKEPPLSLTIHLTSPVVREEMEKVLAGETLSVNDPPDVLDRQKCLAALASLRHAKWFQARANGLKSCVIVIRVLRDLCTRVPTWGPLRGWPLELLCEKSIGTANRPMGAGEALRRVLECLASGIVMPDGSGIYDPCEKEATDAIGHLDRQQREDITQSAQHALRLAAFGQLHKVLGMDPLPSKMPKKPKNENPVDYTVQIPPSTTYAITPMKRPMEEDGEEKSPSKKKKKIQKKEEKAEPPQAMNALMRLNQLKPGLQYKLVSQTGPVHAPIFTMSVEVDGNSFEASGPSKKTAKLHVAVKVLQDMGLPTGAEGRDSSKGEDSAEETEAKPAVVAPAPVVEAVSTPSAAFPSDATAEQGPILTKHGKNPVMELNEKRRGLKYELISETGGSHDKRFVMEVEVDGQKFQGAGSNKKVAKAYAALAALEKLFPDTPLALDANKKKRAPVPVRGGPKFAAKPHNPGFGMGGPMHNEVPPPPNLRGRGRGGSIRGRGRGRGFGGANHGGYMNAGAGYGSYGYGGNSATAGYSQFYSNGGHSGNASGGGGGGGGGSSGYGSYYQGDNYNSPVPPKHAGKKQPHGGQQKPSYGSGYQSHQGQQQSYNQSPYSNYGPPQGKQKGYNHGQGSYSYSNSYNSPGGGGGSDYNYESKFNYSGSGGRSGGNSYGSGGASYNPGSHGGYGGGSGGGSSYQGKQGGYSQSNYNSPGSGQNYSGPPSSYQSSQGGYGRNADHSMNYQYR
UniProt P32019, sequence (P32019 whole entry, looked up): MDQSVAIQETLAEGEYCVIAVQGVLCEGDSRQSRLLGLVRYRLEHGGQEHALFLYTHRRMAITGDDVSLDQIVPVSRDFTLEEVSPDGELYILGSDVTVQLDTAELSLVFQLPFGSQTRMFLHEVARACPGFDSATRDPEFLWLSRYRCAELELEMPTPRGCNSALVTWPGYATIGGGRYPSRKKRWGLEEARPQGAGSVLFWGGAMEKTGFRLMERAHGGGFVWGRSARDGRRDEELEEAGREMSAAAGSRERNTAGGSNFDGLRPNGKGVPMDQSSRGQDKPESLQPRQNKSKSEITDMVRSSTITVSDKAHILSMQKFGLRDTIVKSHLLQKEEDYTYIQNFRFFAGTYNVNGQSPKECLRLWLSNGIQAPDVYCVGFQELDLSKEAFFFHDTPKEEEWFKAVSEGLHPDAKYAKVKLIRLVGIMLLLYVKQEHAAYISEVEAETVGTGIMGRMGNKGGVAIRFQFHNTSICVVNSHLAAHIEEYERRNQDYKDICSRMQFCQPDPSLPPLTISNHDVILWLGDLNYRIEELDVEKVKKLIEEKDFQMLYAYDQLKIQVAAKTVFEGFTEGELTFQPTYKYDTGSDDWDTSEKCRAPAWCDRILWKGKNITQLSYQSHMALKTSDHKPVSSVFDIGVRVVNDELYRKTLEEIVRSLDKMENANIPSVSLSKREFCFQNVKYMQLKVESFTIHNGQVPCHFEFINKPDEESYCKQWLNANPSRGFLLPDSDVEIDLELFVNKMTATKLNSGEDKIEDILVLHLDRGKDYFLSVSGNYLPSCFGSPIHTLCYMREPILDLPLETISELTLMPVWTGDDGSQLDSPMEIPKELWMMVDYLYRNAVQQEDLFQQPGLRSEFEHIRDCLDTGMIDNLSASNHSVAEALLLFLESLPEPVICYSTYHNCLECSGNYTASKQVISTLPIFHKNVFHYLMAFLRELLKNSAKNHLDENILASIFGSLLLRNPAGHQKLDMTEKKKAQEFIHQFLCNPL
UniProt Q32MZ4, sequence (Q32MZ4 whole entry, looked up): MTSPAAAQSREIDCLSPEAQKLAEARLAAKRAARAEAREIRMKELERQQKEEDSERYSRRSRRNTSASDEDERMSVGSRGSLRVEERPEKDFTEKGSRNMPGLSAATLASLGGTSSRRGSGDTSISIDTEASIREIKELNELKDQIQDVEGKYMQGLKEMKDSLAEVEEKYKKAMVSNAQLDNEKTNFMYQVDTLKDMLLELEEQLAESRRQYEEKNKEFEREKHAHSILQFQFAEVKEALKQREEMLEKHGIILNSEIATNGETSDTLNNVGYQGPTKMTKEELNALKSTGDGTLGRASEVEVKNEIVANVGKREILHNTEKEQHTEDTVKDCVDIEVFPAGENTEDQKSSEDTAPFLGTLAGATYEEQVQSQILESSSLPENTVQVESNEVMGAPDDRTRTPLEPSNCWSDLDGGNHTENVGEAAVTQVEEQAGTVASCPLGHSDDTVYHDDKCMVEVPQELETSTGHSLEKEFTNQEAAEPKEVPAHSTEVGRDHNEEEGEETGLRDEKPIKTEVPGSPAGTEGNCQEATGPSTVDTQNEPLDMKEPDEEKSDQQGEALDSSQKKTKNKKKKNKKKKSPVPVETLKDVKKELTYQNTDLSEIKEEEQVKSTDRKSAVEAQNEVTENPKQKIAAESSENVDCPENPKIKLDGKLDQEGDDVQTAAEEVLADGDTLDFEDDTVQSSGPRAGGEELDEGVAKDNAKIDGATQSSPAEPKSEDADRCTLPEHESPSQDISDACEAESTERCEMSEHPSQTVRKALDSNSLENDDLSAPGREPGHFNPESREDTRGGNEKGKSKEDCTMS
UniProt Q7L2J0, sequence (Q7L2J0 whole entry, looked up): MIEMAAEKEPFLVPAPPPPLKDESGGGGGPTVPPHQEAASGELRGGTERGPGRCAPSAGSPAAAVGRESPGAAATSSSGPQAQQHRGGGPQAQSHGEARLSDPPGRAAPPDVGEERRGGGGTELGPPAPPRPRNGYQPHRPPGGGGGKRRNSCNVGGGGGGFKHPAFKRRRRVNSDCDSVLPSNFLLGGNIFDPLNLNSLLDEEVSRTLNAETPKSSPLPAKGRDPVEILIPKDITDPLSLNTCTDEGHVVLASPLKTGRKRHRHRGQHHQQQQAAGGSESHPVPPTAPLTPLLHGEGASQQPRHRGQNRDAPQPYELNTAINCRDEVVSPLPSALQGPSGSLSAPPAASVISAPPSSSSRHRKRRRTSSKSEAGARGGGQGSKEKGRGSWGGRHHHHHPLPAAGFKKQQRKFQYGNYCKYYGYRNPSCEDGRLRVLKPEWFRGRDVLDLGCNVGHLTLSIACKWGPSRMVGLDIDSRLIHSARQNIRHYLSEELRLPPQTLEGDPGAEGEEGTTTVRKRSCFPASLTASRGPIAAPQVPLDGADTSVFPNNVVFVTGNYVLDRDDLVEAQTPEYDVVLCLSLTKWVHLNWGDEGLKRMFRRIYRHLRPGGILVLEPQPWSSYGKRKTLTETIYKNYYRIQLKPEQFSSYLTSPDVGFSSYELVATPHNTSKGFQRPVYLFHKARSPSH
UniProt Q13257, sequence (Q13257 whole entry, looked up): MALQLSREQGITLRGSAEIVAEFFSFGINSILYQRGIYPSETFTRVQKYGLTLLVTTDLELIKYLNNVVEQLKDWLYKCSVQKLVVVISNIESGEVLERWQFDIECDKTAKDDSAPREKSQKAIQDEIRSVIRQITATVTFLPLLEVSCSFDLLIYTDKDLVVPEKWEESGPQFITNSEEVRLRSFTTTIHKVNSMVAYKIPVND

Compound in the first test: Cc1cn(-c2cc(NC(=O)c3ccc(C)c(Nc4nccc(-c5cccnc5)n4)c3)cc(C(F)(F)F)c2)cn1 [nilotinib]
As to the kind of experiment: log2 fold change, soluble protein after heating vs DMSO (PISA); higher = thermal stabilisation; K562 cells, 10 uM, 30 min; active = over 0.2 and 3.5 SD of the protein, either way, in both replicates (recomputed). The essentials:
(§1)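 Values are thermal stability changes relative to control samples and are taken from duplicates. They are stated as log2 fold changes. Before quantification by TMTpro 16plex LC-MS/MS with equalised channel sums, K562 cells at 2×10^6 cells/mL were treated with 10 μM compound for 30 min, heated in aliquots for 3 min across 48°C-58°C, pooled, extracted in PBS with 0.5% NP-40 at 4°C, and centrifuged at 21,000xg for 90 min to give the soluble supernatant.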
Consider MIEF1 (UniProt Q9NQG6), for which the log2 fold change is 0.022.

Consider LDAH isoform 2 (UniProt Q9H6V9), for which the log2 fold change was 0.175.

MAPKAPK2 (UniProt P49137): the log2 fold change is 0.145.

Regarding LIAS (UniProt O43766), the log2 fold change was 0.038.

In the case of MFSD5 isoform 2 (UniProt Q6N075), the log2 fold change was 0.054.

Regarding LARP4B (UniProt Q92615), the log2 fold change was -0.055.

For LAMP2 (UniProt P13473), the log2 fold change is 0.002.

Turning to MAGEC2 (UniProt Q9UBF1), the log2 fold change was -0.02.

Consider IGFBP4 (UniProt P22692), for which the log2 fold change is 0.077.

Take ILF3 isoform 7 (UniProt Q12906): the log2 fold change is -0.02.

LTV1 (UniProt Q96GA3): the log2 fold change is -0.047.

Turning to MICU2 (UniProt Q8IYU8), the log2 fold change is -0.052.

On to MCUR1 (UniProt Q96AQ8), for which the log2 fold change was 0.015.

Consider KDM1A isoform 2 (UniProt O60341), for which the log2 fold change was -0.078.

As for LEMD2 (UniProt Q8NC56), the log2 fold change is -0.035.

LRRFIP1 (UniProt Q32MZ4): the log2 fold change was 0.008.

On to LPIN1 isoform 7 (UniProt Q14693), for which the log2 fold change is -0.038.

Regarding MFN1 (UniProt Q8IWA4), the log2 fold change was -0.005.

As for KIF1B isoform 4 (UniProt O60333), the log2 fold change is 0.01.

MFGE8 (UniProt Q08431): the log2 fold change is 0.168.

On to MCCC2 (UniProt Q9HCC0), for which the log2 fold change was 0.035.

As for MICU1 isoform 3 (UniProt Q9BPX6), the log2 fold change was -0.037.

In the case of LARP1 (UniProt Q6PKG0), the log2 fold change is -0.063.

With MEPCE (UniProt Q7L2J0), the log2 fold change is 0.

MAD2L1 (UniProt Q13257): the log2 fold change is -0.082.

Regarding KCTD2 (UniProt Q14681), the log2 fold change was -0.144.

Regarding LYPLA2 (UniProt O95372), the log2 fold change is 0.13.

Regarding INPP5B (UniProt P32019), the log2 fold change is -0.077.

Take IPO11 isoform 2 (UniProt Q9UI26): the log2 fold change was 0.012.

As to MARCKS (UniProt P29966), the log2 fold change was 0.053.

With KIF2C (UniProt Q99661), the log2 fold change is -0.082.

Take LPCAT3 (UniProt Q6P1A2): the log2 fold change was 0.044.

As for KTN1 (UniProt Q86UP2), the log2 fold change was -0.117.

As for MIF (UniProt P14174), the log2 fold change is 0.088.

For the target LUC7L3 (UniProt O95232), the log2 fold change is 0.091.

On to LUC7L (UniProt Q9NQ29), for which the log2 fold change is 0.049.

As for KPNA1 (UniProt P52294), the log2 fold change was -0.103.

Regarding KSR1 (UniProt Q8IVT5), the log2 fold change was -0.052.

For MAP2K2 (UniProt P36507), the log2 fold change was -0.003.

Compound in a further test: Cc1nc(Nc2n[nH]c3c2CN(C(=O)N[C@H](CN(C)C)c2ccccc2)C3(C)C)c2sccc2n1
Described as above. The essentials:
as §1
On to MIEF1 (UniProt Q9NQG6), for which the log2 fold change was -0.04.

Turning to LDAH isoform 2 (UniProt Q9H6V9), the log2 fold change was -0.122.

Turning to MAPKAPK2 (UniProt P49137), the log2 fold change was 0.045.

Turning to LIAS (UniProt O43766), the log2 fold change is 0.003.

Regarding MFSD5 isoform 2 (UniProt Q6N075), the log2 fold change is 0.055.

Turning to LARP4B (UniProt Q92615), the log2 fold change is -0.192.

On to LAMP2 (UniProt P13473), for which the log2 fold change is -0.014.

Consider MAGEC2 (UniProt Q9UBF1), for which the log2 fold change was 0.021.

For the target IGFBP4 (UniProt P22692), the log2 fold change was -0.06.

For ILF3 isoform 7 (UniProt Q12906), the log2 fold change is 0.244.

Take LTV1 (UniProt Q96GA3): the log2 fold change was 0.137.

Consider MICU2 (UniProt Q8IYU8), for which the log2 fold change is -0.067.

MCUR1 (UniProt Q96AQ8): the log2 fold change was 0.015.

With KDM1A isoform 2 (UniProt O60341), the log2 fold change is -0.059.

As to LEMD2 (UniProt Q8NC56), the log2 fold change was -0.123.

As to LRRFIP1 (UniProt Q32MZ4), the log2 fold change is 0.002.

On to LPIN1 isoform 7 (UniProt Q14693), for which the log2 fold change is 0.046.

For the target MFN1 (UniProt Q8IWA4), the log2 fold change is -0.05.

With KIF1B isoform 4 (UniProt O60333), the log2 fold change is 0.073.

As to MFGE8 (UniProt Q08431), the log2 fold change was 0.008.

Regarding MCCC2 (UniProt Q9HCC0), the log2 fold change was -0.012.

Turning to MICU1 isoform 3 (UniProt Q9BPX6), the log2 fold change was -0.012.

As for LARP1 (UniProt Q6PKG0), the log2 fold change was -0.014.

For MEPCE (UniProt Q7L2J0), the log2 fold change is -0.337 (active).

Consider MAD2L1 (UniProt Q13257), for which the log2 fold change is -0.042.

KCTD2 (UniProt Q14681): the log2 fold change was 0.012.

As for LYPLA2 (UniProt O95372), the log2 fold change was -0.042.

For the target INPP5B (UniProt P32019), the log2 fold change was 0.001.

Turning to IPO11 isoform 2 (UniProt Q9UI26), the log2 fold change is -0.03.

On to MARCKS (UniProt P29966), for which the log2 fold change was -0.003.

As for KIF2C (UniProt Q99661), the log2 fold change was -0.054.

Regarding LPCAT3 (UniProt Q6P1A2), the log2 fold change was 0.

As to KTN1 (UniProt Q86UP2), the log2 fold change was 0.055.

In the case of MIF (UniProt P14174), the log2 fold change is 0.

As for LUC7L3 (UniProt O95232), the log2 fold change was -2.05 (active).

As to LUC7L (UniProt Q9NQ29), the log2 fold change was -1.71 (active).

Consider KPNA1 (UniProt P52294), for which the log2 fold change was -0.074.

For KSR1 (UniProt Q8IVT5), the log2 fold change is -0.303.

Regarding MAP2K2 (UniProt P36507), the log2 fold change was -0.154.

(Values after the supplement of paper PMC10849652.)
